The text below walks through data of the antibiotic and cytotoxicity screens of Wong et al. (2023).

Structures are written as SMILES. The campaign covered roughly 39,000 compounds. About 1,500 (3.8%) were called active. Only a selection was taken, and actives are over-represented in it overall.

The subject of the assay is HSkMC (human skeletal muscle cells). The experiment in a line: cytotoxicity call (relative viability < 0.9). Particulars: 10 µM.
Take `C[C@H](CO)N1C[C@H](C)[C@@H](CN(C)C(=O)NC2CCCCC2)Oc2ccc(NC(=O)Nc3ccc(C(F)(F)F)cc3)cc2CC1=O`: the cytotoxicity call is “inactive”.
With `CC1=C(CCC(=O)O)c2cc3[nH]c(cc4nc(cc5[nH]c(cc1n2)c(C)c5C(C)O)C(C)=C4C(C)O)c(C)c3CCC(=O)O` (stereo not drawn), the cytotoxicity call is “inactive”.
With `O=C(NO)c1cn(-c2ccc(C[C@H]3C(=O)O[C@@H](Cc4ccccc4)[C@H]4[C@@H]5C=CCCC=C5CN43)cc2)nn1`, the cytotoxicity call was “inactive”.
With `Cc1ccc(S(=O)(=O)Nc2ccc3c(c2)C(=O)N([C@@H](C)CO)C[C@H](C)[C@@H](CN(C)Cc2ccc(Oc4ccccc4)cc2)O3)cc1`, the cytotoxicity call was “inactive”.
As to `CC(C)(Sc1cc(C(C)(C)C)c(O)c(C(C)(C)C)c1)Sc1cc(C(C)(C)C)c(O)c(C(C)(C)C)c1` [listing 1 of 2 here], the cytotoxicity call is “inactive”.
In the case of `CC(C)NC(=O)Nc1ccc2c(c1)C(=O)N([C@@H](C)CO)C[C@@H](C)[C@H](CN(C)Cc1ccc(Cl)c(Cl)c1)OCCCC[C@@H](C)O2`, the cytotoxicity call was “inactive”.
`COc1cccc(C#Cc2cnc3c(c2)C(=O)N([C@@H](C)CO)C[C@H](C)[C@@H](CN(C)C(=O)C2CCC2)O3)c1`: the cytotoxicity call was “inactive”.
Regarding `C[C@H](CO)N1C[C@H](C)[C@@H](CN(C)C(=O)Nc2ccc3c(c2)OCO3)Oc2ccc(NC(=O)c3ccncc3)cc2CC1=O`, the cytotoxicity call was “inactive”.
Regarding `COc1ccc([Si](C)(C)[C@H]2[C@H](CCn3cc([C@H](O)c4ccccc4)nn3)O[C@@]3(C(=O)N(C)c4c(Br)cc(C)cc43)[C@@H]2C)cc1`, the cytotoxicity call is “inactive”.
To `COC(=O)C1=CO[C@@H](O[C@@H]2O[C@H](CO)[C@@H](O)[C@H](O)[C@H]2O)/C(=C\CO)[C@@H]1CC(=O)OCCc1ccc(O)cc1` belongs “inactive”; to `CS(=O)(=O)N1[C@@H]2c3ccc(-c4ccc(F)cc4)c(=O)n3C[C@@H]2[C@@H](CO)[C@@H]1C(=O)O`, “inactive”; to `C[C@H]1CN([C@@H](C)CO)C(=O)c2cc(NC(=O)Nc3ccc(F)cc3)ccc2O[C@H]1CN(C)C(=O)Nc1ccc(C(F)(F)F)cc1`, “inactive”.
To `COc1ccc(CN(C)C[C@@H]2OCCCC[C@H](C)Oc3ccc(NC(=O)c4ccccc4)cc3C(=O)N([C@H](C)CO)C[C@H]2C)cc1` belongs “inactive”; to `C[C@@H]1CN([C@@H](C)CO)C(=O)Cc2cc(NC(=O)Nc3ccc(F)cc3)ccc2O[C@@H]1CN(C)Cc1ccc(C(F)(F)F)cc1`, “active”.
For the molecule `COc1ccc(S(=O)(=O)N(C)C[C@@H]2Oc3ccc(NC(=O)c4ccncc4)cc3CC(=O)N([C@H](C)CO)C[C@H]2C)cc1`, the cytotoxicity call is “inactive”.
In the case of `C[C@@H]1CN([C@@H](C)CO)C(=O)c2cccc(NC(=O)Nc3ccc(C(F)(F)F)cc3)c2O[C@@H]1CN(C)Cc1ccc2c(c1)OCO2`, the cytotoxicity call is “inactive”.
Next, `O=C(O)CNC(=O)c1[nH]nc2ccccc12`: “inactive”; `Cc1ccc2c(c1)c1nc3ccccc3nc1n2Cc1ccccc1`: “inactive”.
`O=C(CCCl)NCCc1ccccc1`: the cytotoxicity call is “inactive”.
Consider `CC(C)NC(=O)Nc1ccc2c(c1)C(=O)N([C@H](C)CO)C[C@H](C)[C@@H](CN(C)S(C)(=O)=O)OCCCC[C@@H](C)O2`, for which the cytotoxicity call is “inactive”.
Consider `C[C@H](CO)N1C[C@H](C)[C@@H](CN(C)C(=O)CCCN(C)C)OCc2cn(nn2)CCCC1=O`, for which the cytotoxicity call is “inactive”.
With `C[C@H]1CN([C@@H](C)CO)C(=O)c2cccc(NC(=O)Nc3ccccc3)c2O[C@H]1CN(C)Cc1ccc(C(=O)Nc2ccccc2N)cc1`, the cytotoxicity call was “active”.
Turning to `O=C(Nc1ccc(C(F)(F)F)cc1)Nc1ccc2c(c1)[C@@H]1C[C@@H](CC(=O)N3CCc4ccccc4C3)O[C@H](CO)[C@@H]1O2`, the cytotoxicity call is “inactive”.
Turning to `C[C@@H]1CN([C@H](C)CO)C(=O)c2cc(NC(=O)Nc3ccc(C(F)(F)F)cc3)ccc2O[C@@H]1CN(C)C(=O)Nc1ccc(F)cc1`, the cytotoxicity call is “active”.
Take `C[C@@H]1CCCCO[C@@H](CN(C)C(=O)Nc2ccc(C(F)(F)F)cc2)[C@@H](C)CN([C@H](C)CO)C(=O)c2cc(NS(=O)(=O)c3ccc(Cl)cc3)ccc2O1`: the cytotoxicity call was “inactive”.
Regarding `C[C@@H]1CN([C@@H](C)CO)C(=O)Cc2cc(NC(=O)Cn3cnnn3)ccc2O[C@@H]1CN(C)C(=O)Nc1cccc2ccccc12`, the cytotoxicity call was “inactive”.
Next, `COc1cc2nccc(Oc3ccc(NC(=O)c4cn(C(C)C)c(=O)n(-c5ccc(F)cc5)c4=O)cc3F)c2cc1OC`: “active”; `Cc1cn(CCN2CCN(c3ccccc3-c3cc(C#N)cc(C(=O)NCCCN4CCCC4)c3)CC2)c2ccccc12`: “active”.
On to `CCS(=O)(=O)N1CC[C@H]2[C@H](CC1)S(=O)(=O)CCN2C(=O)c1ccccc1`, for which the cytotoxicity call is “inactive”.
Turning to `Cc1cc(C(=O)Nc2cccc3c2O[C@H](CN(C)C(=O)Nc2ccc4c(c2)OCO4)[C@@H](C)CN([C@H](C)CO)C3=O)n(C)n1`, the cytotoxicity call is “inactive”.
Next, `C[C@@H]1CCCCO[C@H](CN(C)S(=O)(=O)c2cn(C)cn2)[C@@H](C)CN([C@H](C)CO)C(=O)c2cc(NS(=O)(=O)c3ccc(F)cc3)ccc2O1`: “inactive”; `CCC[C@@H]1C[C@@H](C(=O)N[C@H]([C@H]2O[C@H](SC)[C@H](O)[C@@H](O)[C@H]2O)[C@@H](C)Cl)N(C)C1`: “inactive”.
On to `C[C@@H]1CN([C@H](C)CO)C(=O)c2cccc(NC(=O)c3ccc(-c4nccs4)cc3)c2O[C@H]1CN(C)S(=O)(=O)c1ccc(Cl)cc1`, for which the cytotoxicity call was “inactive”.
Next, `CC(C)(Sc1cc(C(C)(C)C)c(O)c(C(C)(C)C)c1)Sc1cc(C(C)(C)C)c(O)c(C(C)(C)C)c1` [listing 2 of 2 here]: “inactive”.
On to `CC(C)NC(=O)N(C)C[C@@H]1Oc2ccc(NC(=O)CCN3CCOCC3)cc2CC(=O)N([C@@H](C)CO)C[C@@H]1C`, for which the cytotoxicity call was “inactive”.
Take `C[C@@H]1CN([C@H](C)CO)S(=O)(=O)c2ccc(-c3ccncc3)cc2O[C@@H]1CN(C)S(=O)(=O)c1ccccc1F`: the cytotoxicity call was “inactive”.
Next, `COCC#Cc1ccc2c(c1)O[C@@H](CN(C)C(=O)COC)[C@H](C)CN([C@@H](C)CO)S2(=O)=O`: “inactive”; `CN1C[C@@H](O)COC[C@H]2O[C@H](CC(=O)N3CCN(c4ccccc4)CC3)CC[C@@H]21`: “inactive”.
Consider `Cc1ccc(NC(=O)c2ccc(CN3CC[C@H](N(C)C)C3)c(C(F)(F)F)c2)cc1Nc1nccc(-c2cncnc2)n1`, for which the cytotoxicity call was “active”.
For `C[C@H](CO)N1C[C@H](C)[C@H](CN(C)S(=O)(=O)c2ccccc2)Oc2ccc(NC(=O)CCC(F)(F)F)cc2CC1=O`, the cytotoxicity call was “inactive”.
Regarding `CN(C)C(=O)C[C@H]1CC[C@@H]2[C@@H](COc3ccc(NS(=O)(=O)c4cccc(F)c4)cc3C(=O)N2C)O1`, the cytotoxicity call was “inactive”.
Consider `C[C@H](CO)N1C[C@H](C)[C@H](CN(C)Cc2cccc(C(F)(F)F)c2)OCc2ccccc2-c2ccccc2C1=O`, for which the cytotoxicity call is “inactive”.
With `CCCn1c(=O)[nH]c(=O)c2[nH]cnc21`, the cytotoxicity call is “inactive”.
With `C[C@H](CO)N1C[C@H](C)[C@H](CN(C)C(=O)Nc2ccc(C(F)(F)F)cc2)OCCCC[C@H](C)Oc2ccc(NS(=O)(=O)c3cn(C)cn3)cc2C1=O`, the cytotoxicity call is “inactive”.
Consider `Cc1ccc(S(=O)(=O)Nc2ccc3c(c2)CC(=O)N([C@@H](C)CO)C[C@H](C)[C@@H](CN(C)Cc2ccc(Cl)c(Cl)c2)O3)cc1`, for which the cytotoxicity call was “active”.
`COc1ccc(CN(C)C[C@H]2Oc3ccc(NC(=O)C4CC4)cc3CC(=O)N([C@@H](C)CO)C[C@H]2C)cc1`: the cytotoxicity call is “inactive”.
